# Reference: PubChem BioAssay (Tox21)
# Results filed as inconclusive are left out. Entries that show only a call come without a potency. Active and inactive are the calls of the source. Calls follow the shape of the dose curve; as a rule, active = well fitted cell-killing curve with a large enough effect in the repeat runs; inconclusive = weak or mixed curves, or effect the other way; inactive = no such curve, though single readings can be large or run the other way.
# Assay: qHTS assay to identify small molecule antagonists of the peroxisome proliferator-activated receptor gamma (PPARg) signaling pathway - cell viability counter screen (AID 743194); also: nearly all actives have a fitted effect of over 55% in size
# Settings: PPARg-bla HEK293H viability, CellTiter-Glo luminescence, 17 h; Potency: co-treated with 50 nM rosiglitazone; series mostly up to 62.6 µM
# Text: U.S. Tox21 Program National Center for Advancing Translational Sciences [NCATS] NIH Chemical Genomics Center [NCGC] U.S. Environmental Protection Agency [EPA] National Institutes of Environmental Health Sciences [NIEHS] National Toxicology Program [NTP] U.S. Food and Drug Administration [FDA] Tox21 Assay Overview: The peroxisome proliferator-activated receptors (PPARs) are lipid-activated transcription factors of the nuclear receptor superfamily with three distinct subtypes namely PPAR alpha, PPAR delta (also called PPAR beta) and PPAR gamma (PPARg). All these subtypes heterodimerize with Retinoid X receptor (RXR) and these heterodimers regulate transcription of various genes. PPAR-gamma receptor (glitazone receptor) is involved in the regulation of glucose and lipid metabolism. To identify the compounds that activate PPAR-gamma signaling, GeneBLAzer PPAR gamma UAS-bla HEK293H cell line (Invitrogen, Carlsbad, CA, USA) containing a beta-lactamase reporter gene under the control of an Upstream Activator Sequence (UAS) was used to screen the Tox21 compound library. The cytotoxicity of the Tox21 compound library against the PPARg-bla cell line was tested in parallel by measuring the cell viability using CellTiter-Glo assay in the same wells.
# Tox21 Assay Protocol Summary: PPARg-bla cells were dispensed at 3000 cells/5uL/well in 1536-well black wall/clear bottom plates using a Multidrop Combi (Thermo Fisher Scientific, Waltham, MA) dispenser. After the assay plates were incubated at 37 C and 5% CO2 for 5 h, 23 nL of compounds dissolved in DMSO, positive controls or DMSO only was transferred to the assay plate by a Pintool station (Kalypsys, San Diego, CA), followed by addition of 1ul Rosiglitazone (50 nM, final concentration in the wells). The assay plates were incubated at 37 C for 17 h, and then 1 uL of LiveBLAzerTM B/G FRET substrate was added using a Bioraptr Flying Reagent Dispenser (FRD) workstation (Beckman Coulter, Indianapolis, IN, USA). The assay plates were incubated at room temperature for 1 h and fluorescence intensity was measured by an Envision plate reader (PerkinElmer, Shelton, CT). For cell viability readout that measures cytotoxicity, 4 ul/well of CellTiter-Glo reagent was added into the assay plates using a Flying Reagent Dispenser. After 30 min incubation at room temperature, the luminescence intensity in the plates was measured using a ViewLux plate reader (PerkinElmer).
# Potency is read from the fitted curve at half-maximal effect.
row,SMILES,Potency
1,C=CC(C)=O,inactive
2,CCOc1ccc(C(C)(C)COCc2cccc(Oc3ccccc3)c2)cc1,inactive
3,COc1c(C(C)(C)C)cc([N+](=O)[O-])c(C)c1[N+](=O)[O-],inactive
4,Nc1nc(N)nc(N)n1,inactive
5,CC1(C)[C@H](C=C(Cl)Cl)[C@@H]1C(=O)O[C@@H](C#N)c1cccc(Oc2ccccc2)c1,inactive
6,CC1Sc2c(C(=O)O)c(=O)c3cc(F)c(N4CCNCC4)cc3n21 (stereo not given),inactive
7,C[C@H]1CNCCc2ccc(Cl)cc21,inactive
8,CC(C)N(CCC(C(N)=O)(c1ccccc1)c1ccccn1)C(C)C (stereo not given),inactive
9,ClC=C(Cl)Cl,inactive
10,O=C(CBr)Nc1ccc(Cl)cc1C(=O)c1ccccc1F,inactive
11,C#CCOC(C(=O)OCCN(C)C)(c1ccccc1)c1ccccc1,inactive
12,CCCCCCCCCC(=O)O[C@H]1CC[C@H]2[C@@H]3CCC4=CC(=O)CC[C@@H]4[C@H]3CC[C@]12C,inactive
13,COc1cc(Cl)c(OC)cc1Cl,inactive
14,CCOc1nc(F)cc2nc(S(=O)(=O)Nc3c(Cl)cccc3Cl)nn12,inactive
15,[CH3][Sn]([CH3])([Cl])[Cl],inactive
16,CCCCOC(=O)c1ccccc1C(=O)OCc1ccccc1,inactive
17,COCC(C)N(C(=O)CCl)c1c(C)csc1C (stereo not given),inactive
18,CN1C(=O)C(O)N=C(c2ccccc2)c2cc(Cl)ccc21 (stereo not given),inactive
19,NCCCNCCCN,inactive
20,O=C(O)C1(c2ccc3c(c2)OC[C@H](Cc2ccc(-c4ccccc4)cc2)[C@H]3O)CCCC1,43.6 µM (active)

row,SMILES,Potency
1,NNC(=O)c1cccnc1,inactive
2,CCBr,inactive
3,Brc1ccc(Oc2ccccc2)cc1,inactive
4,CCCC(=O)Cl,inactive
5,CC[C@H]1C[C@H]2[C@@H]3CCC4=CC(=O)CC[C@@H]4[C@H]3CC[C@]2(C)[C@H]1O,inactive
6,COCCOCCO,inactive
7,CN1C[C@H](CNC(=O)OCc2ccccc2)C[C@@H]2c3cccc4c3c(cn4C)C[C@H]21,26.6 µM (active)
8,O=C1CN=C(c2ccccc2)c2cc(Cl)ccc2N1CC1CC1,inactive
9,COC(N)=O,inactive
10,Clc1ccc(C2(Cn3cncn3)CC(Br)CO2)c(Cl)c1 (stereo not given),inactive
11,CCOS(C)(=O)=O,inactive
12,O=NN1CCNCC1,inactive
13,CC(=O)[C@H]1CC[C@H]2[C@@H]3CC[C@H]4C[C@](C)(O)CC[C@]4(C)[C@H]3CC[C@]12C,inactive
14,CCCCNP(N)(N)=S,inactive
15,C[N+](C)(C)CCCl,inactive
16,CCn1cc[n+](C)c1,inactive
17,CCOC(=O)C(Cl)C(C)=O (stereo not given),inactive
18,O=C(CBr)c1ccccc1,inactive
19,C=CC(=O)OC,inactive
20,Cc1ccc(N)cc1C,inactive
